Results from PubChem BioAssay (NCATS).
Records with an inconclusive call do not appear. The source made the active and inactive calls. Unless noted, the call rests on the fitted dose curve; in most records, active means well fitted cell-killing curve with a large enough effect; inconclusive means small, poorly fitted or top-dose-only effect; inactive means flat fitted curve, though single readings scatter.

Columns and labels:
[1] = Cell Viability - LYMP2-025 (AID 976);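 further: series mostly up to about 92 µM; plate controls were DMSO only for no effect and tetraoctylammonium bromide control for full effect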
Procedure, shortened: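 Acute cytotoxicity is scored as a concentration-dependent fall in intracellular ATP, measured by luciferase luminescence, in human lymphoblastoid LYMP2-025 cells exposed to compound for 24 hours at 37 C. AC50 values come from standard Hill fits.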

[2] = Cell Viability - LYMP2-002 (AID 977);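 further: series mostly up to about 92 µM; compound exposure lasted 24 h at 37 °C; plate controls were DMSO only for no effect and 92 µM tetraoctylammonium bromide for full effect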
Procedure, shortened: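 Human lymphoblastoid cells, 2500/well, complete medium; 5 h 37 C settle; compound 24 h 37 C; CellTiter-Glo, 30 min RT; luminescence. Decrease in ATP = cytotoxicity; AC50 via Hill equation.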

[3] = Cell Viability - LYMP2-006 (AID 978); further: series mostly up to about 92 µM; on the % scale 0 is the no-effect control and ±100 the full control effect; nearly all actives have a fitted effect of over 60% in size
Procedure, shortened: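 Human lymphoblastoid cells (LYMP2-006), 2500/well in complete medium, were treated with compound for 24 hr at 37 C. Cellular ATP was read by CellTiter-Glo luminescence after 30 min, and AC50 values came from Hill-equation fits of concentration-response data.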

[4] = Cell Viability - LYMP2-007 (AID 979);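 further: cells exposed to compound for 24 h before reading; 0% = DMSO only and the negative end = 92 µM tetraoctylammonium bromide; nearly all actives have a fitted effect of over 60% in size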
Procedure, shortened: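 Cells are seeded at 2500 per well and rested 5 hr. Compounds are then added over a concentration series for 24 hr at 37 C. CellTiter-Glo is added for 30 min at room temperature before luminescence reading.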

[5] = Cell Viability - LYMP2-008 (AID 980); further: on the % scale 0 is the no-effect control and ±100 the full control effect; nearly all actives have a fitted effect of over 60% in size
Procedure, shortened: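 Cells seeded at 2500/well and rested 5 hr at 37 C; compounds added over a concentration range and incubated 24 hr at 37 C; CellTiter-Glo added, 30 min at room temperature; luminescence read and AC50 fitted with Hill model.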

[6] = Cell Viability - LYMP2-010 (AID 981); further: on the % scale 0 is the no-effect control and ±100 the full control effect; nearly all actives have a fitted effect of over 55% in size
Procedure, shortened: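 Steps: seed 2500 LYMP2-010 cells per well; incubate 5 hr at 37 C; add compound; incubate 24 hr at 37 C; add CellTiter-Glo, wait 30 min at room temperature; read luminescence. Concentration-response fitted to Hill equation for AC50.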

[7] = Cell Viability - LYMP2-012 (AID 982);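 further: cellular ATP by luciferase luminescence where a drop means cytotoxicity; cells exposed to compound for one day before reading; 0% = DMSO only and full loss = 92 µM tetraoctylammonium bromide; nearly all actives have a fitted effect of over 55% in size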
[8] = Cell Viability - LYMP2-014 (AID 983);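 further: series mostly up to about 92 µM; plate controls were DMSO only for no effect and 92 µM tetraoctylammonium bromide for full effect; nearly all actives have a fitted effect of over 50% in size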
Procedure, shortened: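 Cells are plated at 2500/well and left 5 hr at 37 C. Compounds are added across a concentration range and incubated 24 hr at 37 C in complete medium. CellTiter-Glo is added, and luminescence is read after 30 min at room temperature.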

[9] = Cell Viability - LYMP2-016 (AID 984); further: on the % scale 0 is the no-effect control and ±100 the full control effect; nearly all actives have a fitted effect of over 55% in size
Procedure, shortened: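 Human lymphoblastoid LYMP2-016 cells, 2500 per well, treated with compounds for 24 h at 37 C. Viability read as intracellular ATP by CellTiter-Glo luminescence after 30 min at room temperature; AC50 from Hill fits of concentration-response.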

[10] = Cell Viability - LYMP2-018 (AID 985);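 further: compound exposure lasted 24 hr at 37 °C; plate controls were DMSO only for no effect and tetraoctylammonium bromide at 92 µM for full effect; nearly all actives have a fitted effect of over 50% in size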
Procedure, shortened: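 Seed 2500 lymphoblastoid cells per well, incubate 5 hr at 37 C, add compound and incubate 24 hr at 37 C, add CellTiter-Glo, wait 30 min at room temperature, then read luminescence.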

[11] = Cell Viability - LYMP2-020 (AID 986);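 further: series mostly up to about 92 µM; plate controls were DMSO only for no effect and tetraoctylammonium bromide at 92 µM for full effect; nearly all actives have a fitted effect of over 55% in size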
Procedure, shortened: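 Seed 2500 cells per well and incubate 5 hr at 37 C. Add compounds at a concentration series and incubate 24 hr at 37 C. Add CellTiter-Glo, wait 30 min at RT, read luminescence, and fit a Hill curve for AC50.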

[12] = Cell Viability - LYMP2-022 (AID 987)
Procedure, shortened: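 Cells were seeded at 2500 per well, rested 5 hr at 37 C, and treated with titrated compounds for 24 hr at 37 C. Cellular ATP was then quantified by luciferase luminescence, and AC50 values were derived from Hill-modelled concentration-response curves.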

[13] = Cell Viability - LYMP2-024 (AID 988);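 further: plate controls were DMSO only for no effect and 92 µM tetraoctylammonium bromide for full effect; nearly all actives have a fitted effect of over 60% in size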
Procedure, shortened: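 qHTS cytotoxicity, human lymphoblastoid line, complete medium; 24 h cpd treatment, 37 C; CellTiter-Glo ATP luminescence readout; tetraoctylammonium bromide positive control; AC50 via Hill fit.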

[14] = Cell Viability - LYMP2-026 (AID 989); further: on the % scale 0 is the no-effect control and ±100 the full control effect; nearly all actives have a fitted effect of over 50% in size
Procedure, shortened: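 Cells are seeded at 2500 per well and held 5 hr at 37 C. Compounds are added in concentration series for 24 hr, then CellTiter-Glo reagent is applied and luminescence read.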

[15] = Cell Viability - LYMP1-002 - Assay at 24 hr (AID 993); further: on the % scale 0 is the no-effect control and ±100 the full control effect
Procedure, shortened: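 Acute toxicity is measured as concentration-dependent loss of cellular ATP in a human lymphoblastoid line (Coriell LYMP1-002) after 24 h treatment in complete medium. ATP is quantified by luciferase luminescence and AC50 derived by Hill modelling.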

[16] = Cell Viability - LYMP1-002 - Assay at 40 hr (AID 994)
Procedure, shortened: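 Cells are plated at 2500 per well and rested 5 hr at 37 C. Compounds are added and incubated 40 hr at 37 C. CellTiter-Glo reagent is added for 30 min at room temperature before luminescence is read.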

[17] = qHTS Assay for Identification of Small Molecule Inducers of Hypoxia Response (AID 2120; active means well fitted curve in the direction sought with a large enough effect in the signal ratio, with a control signal flat, not every such curve was filed as active; the % refers to the signal ratio; further: 0% is about no effect)
Procedure, shortened: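 Cell-based qHTS for reporter induction: hypoxia response element controlled beta-lactamase in ME-180 cells. Compounds incubated 17 h at 37 degrees C; activity from blue/green (460/530 nm) ratio, inducers ranked by AC50.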

[18] = target: Estrogen receptor (Homo sapiens) (UniProt P03372); test: qHTS assay for small molecule antagonists of estrogen receptor alpha signaling (AID 588513; active means well fitted curve in the direction sought with a large enough effect in the signal ratio, with a control signal flat, not every such curve was filed as active; the % refers to the signal ratio; further: on the % scale 0 is the no-effect control and ±100 the full control effect)
Procedure, shortened: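 ER-alpha-UAS-bla GripTite HEK 293 cells in 2% charcoal/dextran-treated FBS medium; compounds titrated (1:2, duplicate), then stimulated with 0.5 nM 17-beta-estradiol for 18 h at 37C. CCF4 beta-lactamase fluorescence; Hill-fit IC50 and efficacy.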

[19] = target: Estrogen receptor (Homo sapiens) (UniProt P03372); test: qHTS assay for small molecule agonists of estrogen receptor alpha signaling (AID 588514; calls by dose curve;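 further: 0% = vehicle only and 100% = reference agonist; nearly all actives have a fitted effect of over 70% in size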)
Procedure, shortened: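 Efficacy is expressed against 20 nM 17-beta-estradiol (100%) and DMSO basal (0%); EC50 from Hill equation. Assay: beta-lactamase reporter in ER-alpha-UAS-bla HEK 293 cells, 18 h compound incubation, CCF4 detection.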

[20] = target: Androgen receptor (Homo sapiens) (UniProt P10275); test: qHTS assay for small molecule agonists of androgen receptor signaling (AID 588515; active means well fitted curve in the direction sought with a large enough effect in the signal ratio, with a control signal flat; the % refers to the signal ratio; further: on the % scale 0 is the no-effect control and ±100 the full control effect); conditions: AR-UAS-bla HEK293, beta-lactamase ratio, agonist 16 h; hits give high values
Procedure, shortened: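 Stimulation of an AR-responsive β-lactamase reporter in GripTite HEK293 cells was measured after 16 h compound exposure at 37 °C, via CCF4 fluorescence after 2 h RT. EC50 from Hill fits, normalized to R1881 at 30 nM.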

Sequence of Estrogen receptor (Homo sapiens) (P03372 whole entry, looked up): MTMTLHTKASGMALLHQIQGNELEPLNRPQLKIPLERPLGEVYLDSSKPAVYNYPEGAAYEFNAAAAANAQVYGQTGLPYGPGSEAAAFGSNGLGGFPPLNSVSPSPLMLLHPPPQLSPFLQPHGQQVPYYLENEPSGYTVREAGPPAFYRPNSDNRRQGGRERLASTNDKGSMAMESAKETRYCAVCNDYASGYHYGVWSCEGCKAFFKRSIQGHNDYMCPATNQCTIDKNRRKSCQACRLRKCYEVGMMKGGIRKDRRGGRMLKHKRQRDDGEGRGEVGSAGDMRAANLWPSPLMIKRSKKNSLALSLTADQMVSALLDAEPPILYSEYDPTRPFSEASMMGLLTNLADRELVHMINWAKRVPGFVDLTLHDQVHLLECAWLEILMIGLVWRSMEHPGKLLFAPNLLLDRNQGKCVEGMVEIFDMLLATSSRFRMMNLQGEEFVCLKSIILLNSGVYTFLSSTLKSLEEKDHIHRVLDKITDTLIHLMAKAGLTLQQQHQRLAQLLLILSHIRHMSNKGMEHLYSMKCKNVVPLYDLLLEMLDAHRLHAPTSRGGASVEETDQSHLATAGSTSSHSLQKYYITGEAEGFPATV
Sequence of Androgen receptor (Homo sapiens) (P10275 whole entry, looked up): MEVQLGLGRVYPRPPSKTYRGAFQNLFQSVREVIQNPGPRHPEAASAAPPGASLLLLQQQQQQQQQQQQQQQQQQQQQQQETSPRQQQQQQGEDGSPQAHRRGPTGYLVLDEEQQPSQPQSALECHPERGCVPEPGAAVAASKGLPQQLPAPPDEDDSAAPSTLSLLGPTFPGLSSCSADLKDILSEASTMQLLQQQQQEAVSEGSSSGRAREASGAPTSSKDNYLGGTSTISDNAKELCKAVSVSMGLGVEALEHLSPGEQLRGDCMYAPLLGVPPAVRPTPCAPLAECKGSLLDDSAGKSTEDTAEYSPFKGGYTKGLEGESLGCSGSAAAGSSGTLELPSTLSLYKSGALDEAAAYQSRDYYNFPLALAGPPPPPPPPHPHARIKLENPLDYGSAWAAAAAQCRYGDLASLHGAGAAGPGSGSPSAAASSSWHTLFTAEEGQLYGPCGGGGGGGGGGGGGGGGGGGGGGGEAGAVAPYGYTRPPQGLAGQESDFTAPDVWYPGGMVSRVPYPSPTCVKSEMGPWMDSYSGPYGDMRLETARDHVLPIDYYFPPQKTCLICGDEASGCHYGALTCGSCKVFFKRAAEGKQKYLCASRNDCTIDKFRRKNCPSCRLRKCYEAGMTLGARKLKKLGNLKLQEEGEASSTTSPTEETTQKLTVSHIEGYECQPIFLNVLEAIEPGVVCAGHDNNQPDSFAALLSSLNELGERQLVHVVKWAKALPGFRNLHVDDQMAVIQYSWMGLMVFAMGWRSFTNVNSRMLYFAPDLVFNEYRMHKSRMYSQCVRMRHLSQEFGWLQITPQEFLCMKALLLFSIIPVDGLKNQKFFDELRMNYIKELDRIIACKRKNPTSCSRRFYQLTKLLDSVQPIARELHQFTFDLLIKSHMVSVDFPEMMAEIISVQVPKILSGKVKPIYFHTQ

ClCCl
inactive: Potency [1] | Potency [2] | Potency [3] | Potency [4] | Potency [5] | Potency [6] | Potency [7] | Potency [8] | Potency [9] | Potency [10] | Potency [11] | Potency [12] | Potency [13] | outcome [14] | Potency [15] | Potency [16] | outcome [17] | outcome [18] | Potency [19] | activation [20] 2.05%

BrC(Br)C(Br)Br
inactive: Potency [2] | Potency [3] | Potency [4] | Potency [5] | Potency [6] | Potency [7] | Potency [8] | Potency [9] | Potency [11] | Potency [12] | Potency [13] | outcome [14] | Potency [15] | Potency [16] | outcome [17] | outcome [18] | Potency [19] | activation [20] 2.87%

Cc1ccc(C)cc1
inactive: Potency [1] | Potency [2] | Potency [3] | Potency [4] | Potency [5] | Potency [6] | Potency [7] | Potency [8] | Potency [9] | Potency [10] | Potency [11] | Potency [12] | Potency [13] | outcome [14] | Potency [15] | Potency [16] | outcome [17] | outcome [18] | Potency [19] | activation [20] 10.6%

O=C(O)CCSSCCC(=O)O
inactive: Potency [1] | Potency [2] | Potency [3] | Potency [4] | Potency [5] | Potency [6] | Potency [7] | Potency [8] | Potency [9] | Potency [10] | Potency [11] | Potency [12] | Potency [13] | outcome [14] | Potency [15] | Potency [16] | outcome [17] | outcome [18] | Potency [19] | activation [20] -2.34%

Nc1ccc(Cl)cc1[N+](=O)[O-]
inactive: Potency [1] | Potency [2] | Potency [3] | Potency [4] | Potency [5] | Potency [6] | Potency [7] | Potency [8] | Potency [9] | Potency [10] | Potency [11] | Potency [12] | Potency [13] | outcome [14] | Potency [15] | Potency [16] | outcome [17] | outcome [18] | Potency [19] | activation [20] 7.43%

c1ccc2c(c1)ccc1ncccc12
inactive: Potency [1] | Potency [2] | Potency [3] | Potency [4] | Potency [5] | Potency [6] | Potency [7] | Potency [8] | Potency [9] | Potency [10] | Potency [11] | Potency [12] | Potency [13] | outcome [14] | Potency [15] | Potency [16] | outcome [17] | outcome [18] | Potency [19] | activation [20] 7.08%

Cc1cc([N+](=O)[O-])ccc1N
inactive: Potency [1] | Potency [2] | Potency [3] | Potency [4] | Potency [5] | Potency [6] | Potency [7] | Potency [8] | Potency [9] | Potency [10] | Potency [11] | Potency [12] | Potency [13] | outcome [14] | Potency [15] | Potency [16] | outcome [17] | outcome [18] | Potency [19]

OCCO
inactive: Potency [1] | Potency [2] | Potency [3] | Potency [4] | Potency [5] | Potency [6] | Potency [8] | Potency [9] | Potency [10] | Potency [11] | Potency [12] | Potency [13] | outcome [14] | Potency [15] | Potency [16] | outcome [17] | outcome [18] | Potency [19] | activation [20] -10.8%

Cc1ccc(Br)cc1
inactive: Potency [1] | Potency [2] | Potency [3] | Potency [4] | Potency [5] | Potency [6] | Potency [7] | Potency [8] | Potency [9] | Potency [10] | Potency [11] | Potency [12] | Potency [13] | outcome [14] | Potency [15] | Potency [16] | outcome [17] | outcome [18] | Potency [19]

O=C1NC(=O)c2cc([N+](=O)[O-])ccc21
inactive: Potency [1] | Potency [2] | Potency [3] | Potency [4] | Potency [5] | Potency [6] | Potency [7] | Potency [8] | Potency [9] | Potency [10] | Potency [11] | Potency [12] | Potency [13] | outcome [14] | Potency [15] | Potency [16] | outcome [17] | outcome [18] | Potency [19] | activation [20] -13.5%

C1CCC2OC2C1 (configuration not stated)
inactive: Potency [2] | Potency [3] | Potency [4] | Potency [5] | Potency [6] | Potency [7] | Potency [8] | Potency [9] | Potency [10] | Potency [11] | Potency [12] | Potency [13] | Potency [15] | Potency [16] | outcome [17] | outcome [18] | Potency [19] | activation [20] -3.32%

Nc1cccc(S(=O)(=O)O)c1
inactive: Potency [1] | Potency [3] | Potency [4] | Potency [5] | Potency [6] | Potency [7] | Potency [8] | Potency [9] | Potency [10] | Potency [11] | Potency [12] | Potency [13] | outcome [14] | Potency [16] | outcome [17] | outcome [18] | Potency [19] | activation [20] 6.82%

c1ccsc1
inactive: Potency [1] | Potency [2] | Potency [3] | Potency [4] | Potency [5] | Potency [6] | Potency [8] | Potency [9] | Potency [10] | Potency [11] | Potency [12] | Potency [13] | Potency [16] | outcome [17] | outcome [18] | Potency [19] | activation [20] -6.67%

O=C1CCCCC1
inactive: Potency [1] | Potency [2] | Potency [3] | Potency [4] | Potency [5] | Potency [6] | Potency [7] | Potency [8] | Potency [9] | Potency [10] | Potency [11] | Potency [12] | Potency [13] | outcome [14] | Potency [15] | Potency [16] | outcome [17] | outcome [18] | Potency [19] | activation [20] 14.6%

Cc1cc(C)cc(N)c1
inactive: Potency [1] | Potency [2] | Potency [3] | Potency [4] | Potency [5] | Potency [6] | Potency [8] | Potency [9] | Potency [10] | Potency [11] | Potency [12] | Potency [13] | outcome [14] | Potency [15] | Potency [16] | outcome [17] | outcome [18] | Potency [19] | activation [20] 2.27%

Nc1ccc(F)cc1F
inactive: Potency [1] | Potency [2] | Potency [3] | Potency [4] | Potency [5] | Potency [6] | Potency [7] | Potency [8] | Potency [9] | Potency [10] | Potency [11] | Potency [12] | Potency [13] | outcome [14] | Potency [15] | Potency [16] | outcome [17] | outcome [18] | Potency [19] | activation [20] 18.9%
